From PubChem BioAssay AID1159580 (chemical genetic matrix, 2015)
“And” between values parts separate entries of the source, which are not always exact repeats. Equal entries are not always repeated. About 2,000 (36%) of roughly 5,500 compounds were called active. Not shown: some 18% with an inconclusive outcome. No stated cut-off is given here; in the data, active means normalized growth mostly below about 0.91 (no sharp cut-off); inconclusive means no clear call, values can overlap the other calls; inactive means mostly above about 0.92. The list shows a part of the results.

Assay: chemical genetic growth profiling, strain panel (AID 1159580);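 further: tested at 20 µM; growth read once vehicle control cultures reached saturation at 30 °C; 1 = growth at the plate median or of vehicle wells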
Conditions: S. cerevisiae deletion strains, growth OD

Measured: normalized growth

C[n+]1c2cc(N)ccc2cc2ccc(N)cc21
inactive: locus YBR021W, strain FUR4, stronger effect = lower value 1.11 | locus YBR171W, strain sec66, stronger effect = lower value 0.934 | locus YDL185W, strain tfp1, stronger effect = lower value 0.938 | locus YER110C, stronger effect = lower value 0.961 | locus YER155C, strain BEM2, stronger effect = lower value 0.935 | locus YGL078C, strain dbp3, stronger effect = lower value 0.937 | locus YGL167C, strain pmr1, stronger effect = lower value 0.938 | locus YHR094C, strain hxt1, stronger effect = lower value 0.939 | locus YIL125W, strain kgd1, stronger effect = lower value 0.945 | locus YJR066W, strain TOR1, stronger effect = lower value 0.849
active: locus YAL013W, strain DEP1, stronger effect = lower value 0.748 | locus YAL021C, strain ccr4, stronger effect = lower value 0.335 | locus YAL026C, strain drs2, stronger effect = lower value 0.586 | locus YAL030W, strain snc1, stronger effect = lower value 0.505 | locus YBL061C, strain skt5, stronger effect = lower value 0.616 | locus YBR009C, strain hhf1, stronger effect = lower value 0.356 | locus YBR023C, strain chs3, stronger effect = lower value 0.666 | locus YBR229C, strain ROT2, stronger effect = lower value 0.888 | locus YBR231C, strain swc5, stronger effect = lower value 0.359 | locus YBR279W, strain paf1, stronger effect = lower value 0.701 | locus YCL011C, strain gbp2, stronger effect = lower value 0.438 | locus YCL016C, strain dcc1, stronger effect = lower value 0.331 | locus YCL029C, strain bik1, stronger effect = lower value 0.67 | locus YCL069W, strain vba3, stronger effect = lower value 0.588 | locus YCR088W, strain abp1, stronger effect = lower value 0.55 | locus YDL005C, strain med2, stronger effect = lower value 0.572 | locus YDL035C, strain GPR1, stronger effect = lower value 0.72 | locus YDL040C, strain nat1, stronger effect = lower value 0.718 | locus YDL074C, strain BRE1, stronger effect = lower value 0.575 | locus YDL101C, strain DUN1, stronger effect = lower value 0.761 | locus YDL134C, strain PPH21, stronger effect = lower value 0.726 | locus YDL192W, strain arf1, stronger effect = lower value 0.844 | locus YDR001C, strain nth1, stronger effect = lower value 0.74 | locus YDR069C, strain doa4, stronger effect = lower value 0.591 | locus YDR101C, strain arx1, stronger effect = lower value 0.81 | locus YDR137W, strain rgp1, stronger effect = lower value 0.616 | locus YDR150W, strain NUM1, stronger effect = lower value 0.831 | locus YDR159W, strain sac3, stronger effect = lower value 0.77 | locus YDR162C, strain NBP2, stronger effect = lower value 0.723 | locus YDR195W, strain ref2 1.22 [resistant] | locus YDR297W, strain sur2, stronger effect = lower value 0.652 | locus YDR318W, strain mcm21, stronger effect = lower value 0.834 | locus YDR334W, strain swr1, stronger effect = lower value 0.412 | locus YDR335W, strain msn5, stronger effect = lower value 0.499 | locus YDR388W, stronger effect = lower value 0.722 | locus YDR392W, strain spt3, stronger effect = lower value 0.352 | locus YDR502C, strain sam2, stronger effect = lower value 0.793 | locus YEL003W, strain gim4, stronger effect = lower value 0.491 | locus YEL037C, strain rad23, stronger effect = lower value 0.437 | locus YEL061C, strain CIN8 (second series), stronger effect = lower value 0.652 | locus YEL061C, strain CIN8, stronger effect = lower value 0.851 | locus YER015W, strain faa2, stronger effect = lower value 0.498 | locus YER016W, strain bim1, stronger effect = lower value 0.479 | locus YER111C, strain swi4, stronger effect = lower value 0.633 | locus YER155C, strain BEM2 (second series), stronger effect = lower value 0.272 | locus YER167W, strain BCK2, stronger effect = lower value 0.754 | locus YFR010W, strain ubp6, stronger effect = lower value 0.536 | locus YGL086W, strain mad1, stronger effect = lower value 0.778 | locus YGL173C, strain kem1, stronger effect = lower value 0.481 | locus YGL227W, strain vid30, stronger effect = lower value 0.671 | locus YGL240W, strain doc1, stronger effect = lower value 0.63 | locus YGL248W, strain PDE1, stronger effect = lower value 0.758 | locus YGL253W, strain hxk2, stronger effect = lower value 0.425 | locus YGR078C, strain PAC10, stronger effect = lower value 0.722 | locus YGR135W, strain pre9, stronger effect = lower value 0.777 | locus YGR229C, strain SMI1, stronger effect = lower value 0.704 | locus YGR252W, strain gcn5, stronger effect = lower value 0.531 | locus YHR013C, strain ard1, stronger effect = lower value 0.397 | locus YHR027C, strain rpn1, stronger effect = lower value 0.546 | locus YHR079C, strain IRE1 (second series), stronger effect = lower value 0.779 | locus YHR079C, strain IRE1, stronger effect = lower value 0.841 | locus YHR129C, strain ARP1, stronger effect = lower value 0.897 | locus YHR142W, strain chs7, stronger effect = lower value 0.44 | locus YHR200W, strain rpn10, stronger effect = lower value 0.682 | locus YIL066C, strain RNR3, stronger effect = lower value 0.792 | locus YIL073C, strain SPO22, stronger effect = lower value 0.534 | locus YIR030C, strain dcg1, stronger effect = lower value 0.859 | locus YJL092W, strain hpr5, stronger effect = lower value 0.253 | locus YJL095W, strain BCK1 (second series), stronger effect = lower value 0.487 | locus YJL095W, strain BCK1, stronger effect = lower value 0.486 and 0.879 | locus YJL115W, strain asf1, stronger effect = lower value 0.369 | locus YJL129C, strain trk1, stronger effect = lower value 0.773 | locus YJL134W, strain LCB3, stronger effect = lower value 0.912 | locus YJL154C, strain vps35, stronger effect = lower value 0.808 | locus YJL164C, strain tpk1, stronger effect = lower value 0.417 | locus YJL166W, strain qcr8, stronger effect = lower value 0.392 | locus YJL168C, strain set2, stronger effect = lower value 0.91 | locus YJL187C, strain SWE1 (second series), stronger effect = lower value 0.708 | locus YJR043C, strain POL32, stronger effect = lower value 0.703 | locus YJR075W, strain HOC1, stronger effect = lower value 0.566
0.724 (active) and 0.882 (inactive): locus YHR030C, strain SLT2, stronger effect = lower value
